This is part of a sample that, as a whole, favours compounds with a hit. Of some 79,000 tested, about 15% had one in any assay. Values without a mark were called inactive. Activity calls are given as the source filed them. No stated cut-off is given here; in the data, active means growth inhibition above about 70%; inactive means the rest.
How the values were obtained:
[1] = NCI Yeast Anticancer Drug Screen. Data for the rad50 strain (AID 155);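 further: 0% = growth of vehicle-only cultures of the same strain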; details: S. cerevisiae rad50 strain growth inhibition, hits give high values
In short: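 Genetically altered yeast (DNA repair pathway); compound treatment; growth inhibition vs vehicle ctrl.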

[2] = NCI Yeast Anticancer Drug Screen. Data for the mec2-1 strain (AID 157); details: S. cerevisiae mec2-1 strain, hits give high values
In short: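 Each compound was tested on mec2-1 yeast, a strain altered in DNA damage repair or cell cycle control. Growth inhibition is reported relative to vehicle.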

[3] = NCI Yeast Anticancer Drug Screen. Data for the sgs1 mgt1 strain (AID 161);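 further: 0% = growth of cultures given vehicle only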; details: S. cerevisiae sgs1 mgt1 strain, hits give high values
In short: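 Genetically altered yeast, compound exposure, growth inhibition relative to vehicle.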

[4] = NCI Yeast Anticancer Drug Screen. Data for the cln2 rad14 strain (AID 165);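 further: 0% = growth equal to vehicle treated cultures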; details: S. cerevisiae cln2 rad14 strain, hits give high values
In short: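 Test compounds were added to cln2 rad14 yeast cultures; inhibition of growth was then determined by comparison with vehicle treatment.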

[5] = NCI Yeast Anticancer Drug Screen. Data for the bub3 strain (AID 167); details: S. cerevisiae bub3 mutant strain, hits give high values
In short: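 Yeast carrying a defined mutation is treated with each compound, and growth is compared with that of vehicle-exposed cells to give inhibition.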

[6] = NCI Yeast Anticancer Drug Screen. Data for the mlh1 rad18 strain (AID 175); details: S. cerevisiae mlh1 rad18 strain growth inhibition, hits give high values
In short: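 Inhibition values reflect reduced growth of mutant yeast versus vehicle-treated controls following compound exposure; the mutations affect DNA damage repair.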

[7] = at 5.0 µM (retest, dose inferred, filed as 0.5)
[8] = at 50.0 µM (retest, dose inferred, filed as 5.0)

| Structure (SMILES) | growth inhibition [1, 7] [%] | growth inhibition [1, 8] | growth inhibition ([1]; at 50.0 µM) | growth inhibition [2, 7] | growth inhibition [2, 8] | growth inhibition ([2]; at 50.0 µM) | growth inhibition [3, 7] [%] | growth inhibition [3, 8] | growth inhibition ([3]; at 50.0 µM) | growth inhibition [4, 7] | growth inhibition [4, 8] | growth inhibition ([4]; at 50.0 µM) | growth inhibition [5, 7] | growth inhibition [5, 8] | growth inhibition ([5]; at 50.0 µM) | growth inhibition [6, 7] | growth inhibition [6, 8] | growth inhibition ([6]; at 50.0 µM) |
| --- | --- | --- | --- | --- | --- | --- | --- | --- | --- | --- | --- | --- | --- | --- | --- | --- | --- | --- |
| CC(C)C[C@H](NC(=O)[C@H](Cc1ccccc1)NC(=O)c1cnccn1)B(O)O | 55 | 87% (active) | 55.8% | 33% | 70% (active) | 30.4% | 52 | 78% (active) | 60.9% | 76% (active) | 94% (active) | 72.9% (active) | 69% | 90% (active) | 72.6% (active) | 55% | 79% (active) | 66.7% |
| S=c1sc2c(s1)SCCOCCOCCOCCS2 | -4 | 3% | 29.3% | 5% | 7% | 0.95% | -12 | 5% | 30.6% | 12% | 8% | 31.1% | 4% | 36% | 22.2% | -15% | -13% | 23.4% |
| CN(C)CCCNc1c(C#N)[n+]([O-])c2cc(Cl)ccc2[n+]1[O-] | 59 | 93% (active) | 66.7% | 72% (active) | 93% (active) | 43.5% | 60 | 90% (active) | 61.9% | 70% (active) | 90% (active) | 45.6% | 88% (active) | 94% (active) | 60% | 80% (active) | 93% (active) | 68.8% |
| Oc1ccccc1C(Sc1nc2ccccc2s1)Sc1nc2ccccc2s1 | 4 | 97% (active) | 97.3% (active) | 16% | 97% (active) | 95.8% (active) | 19 | 97% (active) | 97.2% (active) | -1% | 93% (active) | 72% (active) | -3% | 97% (active) | 91% (active) | 3% | 98% (active) | 90% (active) |
| O=C(NC1(OC(=O)c2ccc(Cl)cc2)CC1)c1ccc(Cl)cc1 | 6 | 97% (active) | 97.8% (active) | 14% | 98% (active) | 97.9% (active) | 15 | 91% (active) | 95.5% (active) | 25% | 97% (active) | 97.5% (active) | -8% | 98% (active) | 97.1% (active) | 24% | 97% (active) | 96.8% (active) |
| Cc1ccc(C(=O)C(F)(F)F)cc1 | -162 | -138% | 4.5% | -46% | -51% | -15.9% | -63 | -68% | -10.5% | -60% | -78% | 32.1% | -74% | -89% | -24.1% | -145% | -117% | 3.3% |
| CC(NC(=O)OCc1ccccc1)C(=O)NC(Cc1ccccc1)C(=O)OCc1ccccc1 (configuration not stated) | 1 | 5% | -17.6% | 37% | 2% | -5.05% | -2 | -1% | 22% | 5% | 2% | 36.6% | -3% | -7% | -4.4% | 1% | 7% | 6.45% |
| CCOC(=O)Cc1csc(/C=C/c2ccc(OC)c(OC)c2)n1 | -15 | 8% | 17.2% | -1% | 20% | 11.8% | -13 | 14% | 6.9% | 3% | 37% | -37.2% | 7% | 8% | -12.7% | 1% | 18% | 21.4% |
| COc1ccc(-c2cc(=O)c3c(C)ccnc3[nH]2)cc1 | 58 | 58% | 87.2% (active) | 43% | 43% | 83.2% (active) | 54 | 54% | 82.5% (active) | 20% | 20% | 65.8% | 25% | 25% | 81.8% (active) | 39% | 39% | 81.5% (active) |
| CC1(C)C=CC2=C(O1)C(=O)c1ccccc1C2=O | 9 | 76% (active) | 39.6% | 8% | 77% (active) | -0.85% | 18 | 88% (active) | 73.2% (active) | -7% | 12% | 6.9% | 67% | 95% (active) | 48.4% | 16% | 89% (active) | 44.5% |
| Nc1ccc2[nH]c3ccccc3c2c1 | -4 | 6% | 92.3% (active) | 0% | 1% | -17.6% | -9 | 0% | 40.2% | -5% | 3% | -38% | -1% | 18% | 25.2% | 0% | 29% | 16.8% |
| Cc1cc(C)c(C(=O)C(Br)C(Br)c2ccccc2)c(C)c1 (configuration not stated) | 54 | 94% (active) | 95.6% (active) | 43% | 97% (active) | 95.5% (active) | 63 | 95% (active) | 95.8% (active) | 15% | 91% (active) | 83.4% (active) | 47% | 93% (active) | 94.5% (active) | 46% | 94% (active) | 95.6% (active) |
| C=C1CC[C@@H](Br)C(C)(C)[C@]12CCC(C)(O)C(Cl)C2 (some centres not stated) | -3 | 34% | 91.7% (active) | 16% | 30% | 93.5% (active) | 10 | 44% | 92.2% (active) | 31% | 44% | 90.9% (active) | 6% | 72% (active) | 92% (active) | -25% | 41% | 91% (active) |
| CN(C)C[N+](C)(C)Cc1ccc(C[N+](C)(C)C[N+](C)(C)Cc2ccc(CCl)cc2)cc1 | 0 | -2% | 83% (active) | -36% | -1% | 20.4% | -2 | -1% | 69.5% | 0% | -1% | 45% | -8% | -1% | 66.2% | -2% | -1% | 52.5% |
| OCC(CCc1c[nH]c2ccccc12)c1c[nH]c2ccccc12 (configuration not stated) | 27 | 99% (active) | 99.4% (active) | 5% | 99% (active) | 99.3% (active) | 20 | 100% (active) | 62% | 5% | 99% (active) | 99.5% (active) | 21% | 100% (active) | 99.3% (active) | 11% | 98% (active) | 99.3% (active) |
| OC1CCCCC1Cc1ccc(Cl)cc1 (configuration not stated) | -2 | 56% | 90.5% (active) | 4% | 26% | 93.8% (active) | 4 | 31% | 65.3% | -2% | 30% | 90% (active) | 32% | 97% (active) | 98.8% (active) | -2% | 45% | 93.4% (active) |
| NC(=O)CCSC(=S)N1CCOCC1 | -2 | -16% | -8.55% | -5% | -2% | -16.6% | -3 | 4% | -8.35% | 4% | -2% | 29.1% | 39% | -5% | -1.85% | 1% | 2% | -17.4% |
| C=C(CN(C)C)C(=O)c1ccccc1Cl | -10 | 90% (active) | 90.8% (active) | -15% | 80% (active) | 92.7% (active) | 15 | 95% (active) | 92.5% (active) | -10% | 25% | 7.9% | -14% | 96% (active) | 70.6% (active) | 46% | 98% (active) | 98.1% (active) |
| CC(=O)OC1COC(n2nnc(C#N)c2C#N)C(OC(C)=O)C1OC(C)=O (configuration not stated) | 4 | 9% | 93.7% (active) | -7% | 2% | 82.4% (active) | 1 | 4% | 94.7% (active) | 3% | 4% | 83% (active) | 1% | 4% | 89.3% (active) | 0% | 27% | 91.8% (active) |

— PubChem BioAssay (NCI)
